This is a sample that favours compounds with a hit; in the whole collection about 19% have one here.
KB-V1 MDR tox = kills drug-selected multidrug resistant KB-V1 cells; KB-V1 MDR cells viability, CellTiter-Glo, 72 h; Potency, µM (top dose mostly 46.1 µM), hits mostly cytotoxic; 3.4% of 400,000 active; AID 1347076; also: nearly all actives have a fitted effect of over 60% in size
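Cells of the MDR subline KB-V1 are plated, dosed with compound at multiple concentrations, and incubated 72 h at 37 degrees C; CellTiter-Glo is then added and luminescence read after 10 min.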
HT1080 IDH1KD tx = HT-1080 IDH1 knockdown cell toxicity (counter line) | Potency, µM (series often up to 46.1 µM), hits mostly cytotoxic | HT-1080 IDH1 knockdown viability, ATP luminescence, 48 h | 2% of 360,000 active
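Cytotoxicity counter-line: IDH1KD HT-1080, 48 h, CellTiter-Glo. Curves classed by r2, magnitude and activity.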
TDP1 cell CPT = growth inhibition of DT40 Tdp1-/-;hTDP1 cells with camptothecin (screen for TDP1 inhibitors) | chicken DT40 Tdp1-/-;hTDP1 cells + 20 nM CPT, ATP luminescence, 48 h | Potency, µM (titrated, usually from 46.2 µM), most hits filed as inhibitors | 12% of 420,000 active; also: nearly all actives have a fitted effect of over 55% in size
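Chicken DT40 Tdp1-/- cells stably complemented with human TDP1 were seeded at 400 cells/well in medium containing 20 nM camptothecin, exposed to pin-transferred compounds, and grown at 37 °C for at least 48 hr. Viability was read as ATP luminescence.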
DT40 TDP1 no CPT = qHTS for Inhibitors of human tyrosyl-DNA phosphodiesterase 1 (TDP1): qHTS in cells in absence of CPT; DT40 Tdp1-/- hTDP1 cells, no CPT, ATP luminescence, 48 h; Potency, µM (series often up to 46.2 µM), actives largely listed as inhibitors; 15% of 420,000 active; also: nearly all actives have a fitted effect of over 55% in size
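Cells were dispensed at 400 per well, compounds added by pin tool, plates incubated ≥48 hr at 37 °C, then CellTiter-Glo added for 30 min at room temperature before luminescence reading. Line: DT40 Tdp1-/- complemented with hTDP1; camptothecin omitted.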
HT1080-NT tox = kills 2HG-producing HT-1080-NT fibrosarcoma cells; HT-1080-NT fibrosarcoma viability, CellTiter-Glo ATP luminescence, 48 h; Potency, µM (top dose mostly 46.1 µM), usual class: cytotoxic; 1.6% of 360,000 active; AID 686970;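 also: NT is the 2HG producing partner of a matched IDH1 knockdown line; nearly all actives have a fitted effect of over 55% in size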
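A 48-hour cytotoxicity screen used HT-1080-NT cells plated 2 hours before compound delivery. ATP-based CellTiter-Glo luminescence measured viability, normalized to DMSO and no-cell controls.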
KB-3-1 tox = KB-3-1 parental cell cytotoxicity; Potency, µM (top dose mostly 46.1 µM), most hits filed as cytotoxic; KB-3-1 viability, CellTiter-Glo ATP luminescence, 72 h; 1.4% of 400,000 active; also: nearly all actives have a fitted effect of over 60% in size
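Multi-concentration cytotoxicity screen in KB-3-1 cells grown in DMEM lacking phenol red with 10% FBS. After 72 h at 37 °C with compound, ATP-dependent luminescence was recorded.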
Numbers stand for hits; - = inactive; ? = inconclusive; . = not tested or not shown; [ ] = another dose, or the depositor's remark. Calls follow the shape of the dose curve; as a rule, active = well fitted curve in the direction sought with a large enough effect; inconclusive = small, poorly fitted or top-dose-only effect, or another doubt; inactive = no such curve, though single readings can be large; an effect the other way counts as inactive or inconclusive.

SMILES | KB-V1 MDR tox | HT1080 IDH1KD tx | TDP1 cell CPT | DT40 TDP1 no CPT | HT1080-NT tox | KB-3-1 tox
CCn1c(CNC(=O)c2ccc(OC)cc2)nnc1SCC(=O)Nc1ccc(OC)cc1 | - | . | - | - | . | -
COc1ccc(CC(=O)Nc2ccc(-c3nc4ccccc4s3)c(C)c2)cc1OC | ? | . | ? | 26µM | . | -
S=c1nc(-c2csc3c2CCCC3)[nH][nH]1 | - | - | 16.4µM | 16.4µM | - | -
C=CCN(C(=O)Nc1ccc(Cl)cc1)C1CC(=O)N(c2ccc(OC)cc2)C1=O (configuration not stated) | - | - | 23.1µM | - | - | -
CCCc1cc(NCCCN(C)C)n2c(nc3ccccc32)c1C#N | - | - | - | ? | - | -
S=c1ccss1 | . | . | - | ? | . | .
OC(c1cccc(CN2CCCCC2)c1)c1ncc(-c2cccc(C(F)(F)F)c2)[nH]1 (configuration not stated) | - | ? | 15µM | 21µM | 21µM | -
CC(C)NC(=O)c1cn([C@H]2CC[C@@H](NC(=O)/C=C/c3cccs3)CC2)nn1 | . | . | ? | - | . | .
Cc1cc2c(c(=O)o1)C(c1ccc([N+](=O)[O-])o1)C(C#N)=C(N)O2 (configuration not stated) | - | - | - | ? | - | -
COc1ccc(Nc2nc(-c3ccccc3)nc3ccccc23)cc1S(=O)(=O)N1CCOCC1 | ? | ? | 15µM | 8.2µM | ? | ?
CNC(=S)N/N=C/c1c(C)c(C(=O)c2ccc(F)cc2)n2ccccc12 | - | - | ? | ? | - | -
CS(=O)(=O)c1ccc(Cl)c(NC(=O)CNC(=O)c2ccc3c(c2)OCO3)c1 | - | - | - | - | - | -
CN(C)c1ccc(/C=C/c2ccc3ncccc3c2)cc1 | - | . | ? | ? | . | -
C=CCN(C(=O)CCc1ccccc1OC)c1nc(-c2ccc(S(C)(=O)=O)cc2)cs1 | - | ? | 16.4µM | 9.2µM | - | -
O=C(Cn1cc([N+](=O)[O-])ccc1=O)NCC(=O)Nc1ccc(F)c(F)c1F | ? | - | - | - | - | ?
CC(=O)c1ccc(NC(=O)c2cnn(-c3cccc(F)c3)c2-n2cccc2)cc1 | - | . | ? | 23µM | . | -
Cc1ccc(CCNC(=O)c2ccc3c(c2)c(C)c(C)n3Cc2ccccc2)cc1 | - | . | 16.4µM | ? | . | -
COc1cccc(Cn2cc(C(=O)NCCN(C)C)nn2)c1 | - | - | - | - | - | -
CCN(CC)CCN1C(=O)/C(=C\c2ccc(Cl)c([N+](=O)[O-])c2)SC1=Nc1ccc(OC)cc1 | - | 3.3µM | 21µM | 16µM | 2.6µM | ?
COc1cc(NC(=O)CCS(=O)(=O)c2nc(-c3ccc4c(c3)OCO4)cc(C(F)(F)F)n2)cc(OC)c1OC | - | . | ? | 16µM | . | -
Cc1noc(C)c1C(=O)N1CCC[C@@]2(CCN(c3ccccc3)C2)C1 | . | . | - | ? | . | .
Cc1ccc2[nH]c(CSc3nnc(NC(=O)c4ccccc4C)s3)cc(=O)c2c1 | - | . | 7.3µM | 5.8µM | . | -
Cn1c(=O)c2cc(NC(=O)NCc3ccccc3)ccc2n1Cc1cccc(C(F)(F)F)c1 | - | - | ? | ? | - | -
Cc1ccc(-c2cn3nc(N4CCCC(C(=O)NCc5ccc(F)cc5)C4)sc3n2)cc1 (configuration not stated) | - | . | ? | ? | . | -
COCCC(C(=O)Oc1c(C(C)(C)C)cc(C)cc1C(C)(C)C)c1ccccc1 (configuration not stated) | - | - | ? | ? | ? | -
SMILES | KB-V1 MDR tox | HT1080 IDH1KD tx | TDP1 cell CPT | DT40 TDP1 no CPT | HT1080-NT tox | KB-3-1 tox
CCc1cccc(C)c1NC(=O)CCS(=O)(=O)c1ccc2c(c1)oc(=O)n2C | - | . | ? | 14.6µM | . | -
COc1cc(CNn2c(C)n[nH]c2=S)cc(Cl)c1OCc1ccc(F)cc1 | ? | - | - | - | - | -
O=C(Nc1cc(Cl)ccc1Cl)c1cc(S(=O)(=O)N2CCCc3ccccc32)ccc1F | - | . | 23µM | ? | . | -
Cc1noc(C)c1-c1ccc(C(=O)NCc2ccccc2)c2occc12 | - | - | ? | ? | - | ?
COc1ccc(-c2nnn(CC(=O)N(CC(=O)NC3CCCC3)c3ccccc3F)n2)cc1OC | - | - | ? | - | - | -
CCOCCCNCc1cn(-c2ccc(F)cc2F)nc1-c1ccccc1C | ? | - | 15µM | 16µM | - | -
O=C(NCC1CC1(Cl)Cl)Nc1ccc(Cl)c(Cl)c1 (configuration not stated) | ? | 29µM | ? | ? | 18µM | ?
CC(C)NCC1CCc2cc(CO)c([N+](=O)[O-])cc2N1 (configuration not stated) | - | - | ? | - | - | -
C=CC[C@@H](CC(=O)N[C@H](CO)Cc1ccccc1)C(=O)N[C@H](COC(=O)[C@@H](CC=C)Cc1ccc(F)cc1)Cc1c[nH]c2ccccc12 | ? | ? | 13µM | 18.4µM | ? | ?
CCCCCC(=O)N/N=C/c1ccc([N+](=O)[O-])o1 | - | ? | 11µM | ? | ? | -
COc1cc(NC(=O)CCN2CCN(c3ccccc3F)CC2)cc(OC)c1 | - | -[9.24 µM] | 29.1µM | - | - | -
Nc1nc(C(F)(F)F)cc(=O)n1N | ? | - | - | - | - | ?
COc1cccc(C=NNc2nc3ccccc3s2)c1OC | ? | - | - | ? | ? | -
CN(Cc1ccccc1)c1nc(CN2CCOCC2)nc2scc(-c3ccccc3)c12 | ? | - | ? | 16µM | - | ?
COC(=O)C1CCN(C(=O)C2CC(=O)N(c3ccc(C)c(Cl)c3)C2)CC1 (configuration not stated) | - | - | - | - | - | -
Cc1ccc(NC(=O)CN(C)C(=O)Cn2ncc(Cl)c(Cl)c2=O)cc1 | ? | 21µM | 3.3µM | 2.6µM | ? | ?
OC(Cc1ccccc1)c1ncc(-c2ccc3ccccc3c2)[nH]1 (configuration not stated) | - | 18µM | ? | 23µM | ? | -
O=C(Nc1ccc(-c2ccccc2)cc1)Nc1nnc(-c2ccncc2)s1 | - | . | . | . | . | ?
O=C(NC1CC2CCCC(C1)N2Cc1ccccc1)c1ccc([N+](=O)[O-])cc1 (configuration not stated) | - | - | - | - | - | -
